Results filed as inconclusive are left out. Calls of active or inactive are those of the source. Calls follow the shape of the dose curve; as a rule, active = well fitted cell-killing curve with a large enough effect; inconclusive = small, poorly fitted or top-dose-only effect, or effect the other way; inactive = no such curve, though single readings can be large or run the other way.
The compounds below were run on CASKI (assay: Confirmatory qHTS for gynecologic anti-cancer compounds from libraries of approved drugs and bioactive compounds). Settings: gynecologic cancer cell panel viability, ATPlite luminescence, 48 h; series mostly up to 57.6 µM.
Outline: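 Cells (1,000/well) plated 16 h, then exposed 48 h at 37 °C to 11 concentrations (1:3) from 57.5 uM to 0.977 nM. Viability by ATPlite luminescence after 15 min; IC50 derived, with HEK 293T used for selectivity index.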
Also: nearly all actives have a fitted effect of over 55% in size.
Potency is read from the fitted curve at half-maximal effect.

| SMILES | Potency |
| --- | --- |
| C=CC(=O)Nc1cc2c(Nc3ccc(F)c(Cl)c3)ncnc2cc1OCCCN1CCOCC1 | 27.3 µM (active) |
| S=c1nc[nH]c2nc[nH]c12 | 4.85 µM (active) |
| CN(C[C@@H]1COCCO1)S(=O)(=O)Nc1ccc2ccc3ncc(-c4cnn(C)c4)cc3c(=O)c2c1 | inactive |
| CCCCN(CCCC)C(=O)CN1C[C@H](c2ccc3c(c2)OCO3)[C@@H](C(=O)O)[C@@H]1c1ccc(OC)cc1 | inactive |
| NS(=O)(=O)c1ccc(Nc2nc(OCC3CCCCC3)c3[nH]cnc3n2)cc1 | inactive |
| CC(=O)OC12COC1CC(O)C1(C)C(=O)C(O)C3=C(C)C(OC(=O)C(O)C(NC(=O)OC(C)(C)C)c4ccccc4)CC(O)(C(OC(=O)c4ccccc4)C21)C3(C)C (configuration not stated) | inactive |
| Cc1ccc(C(=O)Nc2ccc(Oc3cc4cnn(C)c4cc3-c3cn[nH]c3)c(F)c2)c(=O)n1-c1ccc(F)cc1 | inactive |
| Nc1nccc(Oc2ccc(NC(=O)c3c[nH]cc(-c4ccc(F)cc4)c3=O)cc2F)c1Cl | 12.2 µM (active) |
| CCC1C(=O)N(C)c2cnc(Nc3ccc(C(=O)NC4CCN(C)CC4)cc3OC)nc2N1C1CCCC1 (configuration not stated) | 6.85 µM (active) |
| CC[C@H](CC#N)OC(=O)N[C@@H](C)c1cccc(NC(=O)Nc2ccc(-c3cnco3)c(OC)c2)c1 | inactive |
| COc1cc2c(Oc3ccc(-c4cnc(Nc5ccc(F)cc5)n(C)c4=O)cc3F)ccnc2cc1OCCCN1CCOCC1 | inactive |
| CCOc1cc2ncc(C#N)c(Nc3ccc(F)c(Cl)c3)c2cc1NC(=O)/C=C/CN(C)C | 8.63 µM (active) |
| O=C(NOCC1CC1)c1ccc(F)c(F)c1Nc1ccc(I)cc1Cl | 21.7 µM (active) |
| Cc1csc(NC(=O)c2sc3nc4c(c(C(F)(F)F)c3c2N)CCC4)n1 | 5.44 µM (active) |
| O=C1Cc2cc(CCN3CCN(c4nsc5ccccc45)CC3)c(Cl)cc2N1 | inactive |
| C#C[C@]1(O)CC[C@H]2[C@@H]3CCC4=CC(=O)CC[C@@H]4[C@H]3CC[C@@]21CC | inactive |

| SMILES | Potency |
| --- | --- |
| CC[C@@]1(O)C(=O)OCc2c1cc1n(c2=O)Cc2cc3cc(O)ccc3nc2-1 | 0.243 µM (active) |
| CN[C@@H](C)C(=O)N[C@H]1CN(C(=O)CC(C)C)CC[C@H]2CC[C@@H](C(=O)NC(c3ccccc3)c3ccccc3)N2C1=O | inactive |
| CNC1CCC(N(Cc2cccc(-c3ccncc3)c2)C(=O)c2sc3ccccc3c2Cl)CC1 (configuration not stated) | 34.3 µM (active) |
| OC[C@H]1O[C@@H](n2cnc3c(=S)nc[nH]c32)[C@H](O)[C@@H]1O | 4.85 µM (active) |
| Cc1ccc(C(=O)N(CCCN)C(c2oc3cc(Cl)ccc3c(=O)c2Cc2ccccc2)C(C)C)cc1 (configuration not stated) | 27.3 µM (active) |
| COC(C)(C)CCn1nc(Nc2c(C)cccc2C)c2cnc(Nc3ccc(OCCN4CCCC4)c(F)c3)nc21 | 3.43 µM (active) |
| Cc1cnc(Nc2ccc(OCCN3CCCC3)cc2)nc1Nc1cccc(S(=O)(=O)NC(C)(C)C)c1 | 19.3 µM (active) |
| CN1C2CCC1CC(OC(=O)[C@H](CO)c1ccccc1)C2 (some centres not stated) | inactive |
| CN(C)c1ccc(-c2nc3ncc(Cl)c(N4CCN(CC(=O)Nc5nccs5)CC4)c3[nH]2)cc1 | inactive |
| COC(C(=O)N1Cc2[nH]nc(NC(=O)c3ccc(N4CCN(C)CC4)cc3)c2C1)c1ccccc1 (configuration not stated) | 7.69 µM (active) |
| COc1cc(N2CCC(N3CCN(C)CC3)CC2)ccc1Nc1ncc(Cl)c(Nc2ccccc2S(=O)(=O)C(C)C)n1 | 12.2 µM (active) |
| Cn1c(=O)c(-c2c(Cl)cccc2Cl)cc2cnc(Nc3cccc(C(=O)O)c3)nc21 | 3.06 µM (active) |
| NC(=O)c1cnc(-c2ccc(C3(N)CCC3)cc2)c(-c2ccccc2)c1 | 21.7 µM (active) |
| CC(C)CC(=O)Nc1n[nH]c2c1CN(C(=O)C1CCN(C)CC1)C2(C)C | 3.43 µM (active) |
| CC[C@]1(O)C[C@H]2CN(CCc3c([nH]c4ccccc34)[C@@](C(=O)OC)(c3cc4c(cc3OC)N(C=O)[C@H]3[C@@](O)(C(=O)OC)[C@H](OC(C)=O)[C@]5(CC)C=CCN6CC[C@]43[C@@H]65)C2)C1 | inactive |
| CCCC(=O)O[C@]1(C(=O)CCl)[C@@H](C)C[C@H]2[C@@H]3CCC4=CC(=O)C=C[C@]4(C)[C@@]3(F)C(=O)C[C@@]21C | 30.6 µM (active) |
